Results filed as inconclusive are left out. Where a call stands in place of a potency, no number is given. The source made the active and inactive calls. The call rests on the fitted dose curve; in most records, active means well fitted cell-killing curve with a large enough effect; inconclusive means small, poorly fitted or top-dose-only effect, or effect the other way; inactive means no such curve, though single readings can be large or run the other way.
Legend:
[1] = Viability qHTS for spleen associated tyrosine kinase inhibitor (SYKi) naive MV4-11 cells (AID 1963823); conditions: MV4-11 AML viability, CellTiter-Glo luminescence, 72 h; series mostly up to 45 µM; further: nearly all actives have a fitted effect of over 40% in size
Summary of the method: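 Seeding of 500 SYKi-naive MV4-11 cells per well onto pre-dispensed compounds preceded a 72 hr incubation at 37 C. Luminescent CellTiter-Glo signal, read after 10 min at room temperature, reflected viable cells.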

[2] = Viability qHTS for spleen associated tyrosine kinase inhibitor (SYKi) drug resistant MV4-11 cells (AID 1963824); conditions: SYKi-resistant MV4-11 viability, CellTiter-Glo, 72 h; series mostly up to 45 µM; further: nearly all actives have a fitted effect of over 35% in size
Summary of the method: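 SYK inhibitor-resistant MV4-11 AML cells, 500 per well, added to predispensed compounds and incubated 72 hr at 37 C, 5% CO2. Viability measured by CellTiter-Glo luminescence after 10 min at room temperature.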
Potency means the concentration at half of the fitted maximal effect.

Structure (SMILES) | viability (% of control) [1] | viability, % of control [2] | Potency [1] | Potency [2]
C=C(C)C1CCC2(C(=O)OC3OC(COC4OC(CO)C(O)C(O)C4O)C(OC4OC(C)C(O)C(O)C4O)C(O)C3O)CCC3(C(=O)O)C(CCC4C5(C)CCC(=O)C(C)(C)C5CCC43C)C12 (stereo not given) | 84.8% [at 9.25 µM] (inactive) | 91.7% [at 9.25 µM] (inactive) | – | –
COC(=O)[C@@H]1C2CC3c4[nH]c5ccccc5c4CCN3CC2CC[C@@H]1O (stereo not given in full) | – | – | inactive | inactive
O=C1O[C@H](C(O)CO)C(=O)C1=O (stereo not given in full) | – | – | inactive | inactive
COc1cc(C2c3cc4c(c(O)c3CC(CO)C2C(=O)O)OCO4)cc(OC)c1O (stereo not given) | – | – | 2.52 µM (active) | 2 µM (active)
COc1ccc(/C=C/C(=O)O[C@@H]2[C@@H](O)[C@@H](O)[C@H](O[C@H]3[C@@H]4C=CO[C@@H](O[C@@H]5O[C@H](CO)[C@@H](O)[C@H](O)[C@H]5O)[C@@H]4[C@@]4(CO)O[C@@H]34)O[C@H]2C)cc1 | – | – | inactive | inactive
CC(=O)OCC(=O)O[C@@H]1[C@H]2[C@@H](OC(=O)c3ccccc3)[C@@H](C)C[C@]2(O)[C@H](OC(C)=O)C2(C)[C@H]3CC(C)(C)C(=O)[C@@H]3CC1(OC(C)=O)[C@@H]2OC(C)=O (stereo not given in full) | – | – | inactive | inactive
C[C@@H]1CN(CCCn2c3ccccc3c3ccccc32)C[C@H](C)N1 | – | – | 23.7 µM (active) | 26.6 µM (active)
O=C(Nc1ccc(CN2CCOCC2)cc1)c1ccc(-c2cccc(Cl)c2)o1 | – | – | 8.2 µM (active) | 9.2 µM (active)
CC(C)(C)c1ccc(S(=O)(=O)Nc2ccc(-n3ccnc3)cc2)cc1 | – | – | 10.3 µM (active) | 10.3 µM (active)
COC(=O)c1cc(OC)cc(OC)c1C(=O)c1c(OC)cc2c(c1O)C1CCCC(C)(O2)O1 (stereo not given) | – | – | inactive | 7.09 µM (active)
COc1ccc(CN2CCN(CCCSc3cc(C(C)(C)C)c(O)c(C(C)(C)C)c3)CC2)c(OC)c1OC | – | – | 3.48 µM (active) | 3.48 µM (active)
CC[C@H](C)[C@H](NC(=O)[C@H]([C@@H](C)CC)N(C)C(C)=O)C(=O)N[C@H](C(=O)N[C@@H](CC(C)C)C(=O)[C@@]1(C)CO1)[C@@H](C)O | – | – | 0.0058 µM (active) | 0.0073 µM (active)
C=C1CC23CC1CCC2C12OC(=O)C(C)(CCC1O)C2C3C(=O)O (stereo not given) | – | – | inactive | inactive
C[C@@H]1CC[C@]2(C(=O)O)CC[C@]3(C(=O)O)C(=CCC4[C@@]5(C)CC[C@H](O[C@@H]6O[C@@H](C)[C@H](O[C@@H]7O[C@H](CO)[C@@H](O)[C@H](O)[C@H]7O)[C@@H](O)[C@H]6O)C(C)(C)C5CC[C@]43C)C2[C@H]1C (stereo not given in full) | – | – | inactive | inactive
COc1cc(C(=O)OC[C@H]2O[C@@H](OC(C)(C)C(=O)O)[C@H](O)[C@@H](O)[C@@H]2O)cc(OC)c1O | – | – | inactive | inactive
COc1cc2c(cc1-c1c(C)noc1C)ncc1[nH]c(=O)n(C(C)c3ccccn3)c12 (stereo not given) | – | – | 0.326 µM (active) | 0.366 µM (active)
Cc1ccc(S(=O)(=O)c2ccc([N+](=O)[O-])o2)cc1 | – | – | 0.461 µM (active) | 0.411 µM (active)
OC[C@H]1O[C@@H](O[C@@H]2OC=C[C@H]3[C@H](O)[C@@H]4O[C@]4(CO)[C@@H]23)[C@H](O)[C@@H](O)[C@@H]1O | – | – | inactive | inactive
CC1=CC2=C(C)C(=O)C(C)(O)C(O)C2CO1 (stereo not given) | – | – | inactive | inactive
C[C@H](CCC(=O)O)[C@H]1CC[C@H]2[C@@H]3C[C@H](O)[C@@H]4C[C@H](O)CC[C@]4(C)[C@H]3CC[C@]12C | – | – | inactive | inactive
CC1=C(C)C(=O)OC(C(C)C2CCC3C4CC=C5CC(OC6OC(COC7OC(CO)C(O)C(O)C7O)C(O)C(O)C6O)CC(O)C5(C)C4CCC23C)C1 (stereo not given) | – | – | inactive | inactive
OC[C@@]1(O)CO[C@H](OC[C@H]2O[C@@H](OCCc3ccccc3)[C@H](O)[C@@H](O)[C@@H]2O)[C@@H]1O | – | – | inactive | inactive
CC(C)S(=O)(=O)c1ccc2nccc(Nc3ccc4scnc4c3)c2c1 | – | – | 8.2 µM (active) | 16.4 µM (active)
Cc1cnc(NC(=O)Nc2cc(Br)c(C)cc2OCC2CNCCO2)cn1 (stereo not given) | – | – | 0.731 µM (active) | 0.82 µM (active)
COc1cc(/C=C/C(=O)O[C@H]2[C@H](OC(=O)/C=C/c3cc(OC)c(O)c(OC)c3)O[C@H](CO[C@@H]3O[C@H](CO)[C@@H](O)[C@H](O)[C@H]3O)[C@@H](O)[C@@H]2O)ccc1O | – | – | inactive | inactive

Reference: PubChem BioAssay (NCATS)
